Assay [1] in a line: ATG_NF_kB_CIS: Attagene CIS-FACTORIAL HepG2 Assay for human Nuclear Factor Kappa B (NF-kB) (AID 2282991). The conditions noted are these: HepG2 Attagene cis-factorial NF-kB reporter mRNA; actives raise or lower the signal. Put shortly:
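HepG2 cells transiently transfected with multiplexed cis-element reporter units measuring endogenous transcription factor activity; reporter mRNA read 24 h after dosing by RT-PCR, fluorescent labelling, HpaI digestion and capillary electrophoresis. Bidirectional fit against DMSO baseline.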

Assay [2] is described as follows: ATG_Oct_MLP_CIS: Attagene CIS-FACTORIAL HepG2 Assay for human Octamer-Binding Transcription Factor (Oct) (AID 2282993). The conditions noted are these: HepG2 Attagene cis-factorial Oct reporter, mRNA; actives raise or lower the signal. In short, it runs like this: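 Cells of the HepG2 line express promoter-controlled reporter sequences whose mRNA levels, after 24 h treatment, are measured by RT-PCR and capillary electrophoresis. Increases and decreases are scored relative to DMSO.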

Assay [3] addresses Cellular tumor antigen p53 (Homo sapiens) (UniProt P04637). Nature of the assay: ATG_p53_CIS: Attagene CIS-FACTORIAL HepG2 Assay for human p53 Transcription Factor (AID 2282994). The conditions noted are these: HepG2 p53 cis-element reporter, Attagene mRNA; actives raise or lower the signal. Put shortly:
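Using HepG2 hepatoma cells carrying cis-acting multiplexed reporters, mRNA induction is detected after a 24 h exposure. Gain- and loss-of-signal responses are fitted relative to DMSO-treated cells.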

The target of assay [4] is human Peroxisome Proliferator-activated Receptor alpha (PPARa), PPARA (gene 5465) (UniProt Q07869). Nature of the assay: ATG_PPARa_TRANS: Attagene TRANS-FACTORIAL HepG2 Assay for human Peroxisome Proliferator-activated Receptor alpha (PPARa) (AID 2283001; active means hit-call score of the fitted dose curve at least 0.9, where 1 is the maximum;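 on AC50: potency for gain of reporter signal over DMSO so agonist or activator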). In short, it runs like this: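 Read-out is fluorescence of reporter cDNA fragments resolved by capillary electrophoresis after RT-PCR. Human HepG2 liver cells carried transfected PPARa-Gal4 chimera and GAL4-UAS reporter units, treated 24 h; activity scored as increase over DMSO.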

Assay [5] deals with human Peroxisome Proliferator-activated Receptor delta (PPARd), PPARD (gene 5467) (UniProt Q03181). Kind of assay: ATG_PPARd_TRANS: Attagene TRANS-FACTORIAL HepG2 Assay for human Peroxisome Proliferator-activated Receptor delta (PPARd) (AID 2283002; active means hit-call score of the fitted dose curve at least 0.9, where 1 is the maximum). Put shortly: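 Transient HepG2 transfection (multiple GAL4-UAS RTUs, chimeric receptor-Gal4); 24 h dosing; total RNA → oligo(dT) RT → PCR → 6-FAM primer extension → HpaI cut → CE. Positive direction vs DMSO.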

The target of assay [6] is Peroxisome proliferator-activated receptor gamma (Homo sapiens) (UniProt P37231). Nature of the assay: ATG_PPARg_TRANS: Attagene TRANS-FACTORIAL HepG2 Assay for human Peroxisome Proliferator-activated Receptor-gamma (PPARg) (AID 2283007; active means hit-call score of the fitted dose curve at least 0.9, where 1 is the maximum). In short, it runs like this: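 HepG2 cells transiently transfected with multiplexed GAL4-UAS reporter units and exogenous chimeric NR-Gal4 proteins; reporter mRNA quantified after 24 h compound exposure by RT-PCR, fluorescent labelling, HpaI digestion and capillary electrophoresis; gain-of-signal fitted versus DMSO baseline.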

Assay [7] concerns the target Nuclear receptor subfamily 1 group I member 2 (Homo sapiens) (UniProt O75469). Kind of assay: ATG_PXR_TRANS: Attagene TRANS-FACTORIAL HepG2 Assay for human Pregnane X Receptor (PXR) (AID 2283008; active means hit-call score of the fitted dose curve at least 0.9, where 1 is the maximum). Put shortly:
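Fluorescence intensity of FAM-labelled, HpaI-digested reporter amplicons, separated by capillary electrophoresis, quantifies induction. HepG2 cells with PXR-Gal4 trans-reporter system were exposed 24 h; DMSO defines baseline.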

The nature of assay [8]: ATG_NRF2_ARE_CIS: Attagene CIS-FACTORIAL HepG2 Assay for human Nuclear Factor Erythroid 2 Related Factor 2 (NFR2) response to Antioxidant Response Elements (ARE) (AID 2282992). The conditions noted are these: HepG2 Attagene ARE/NRF2 reporter, transcription factor activity; actives raise or lower the signal. Put shortly: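 Cis-factorial assay: transfected HepG2 reporter library, 24 h dosing, mRNA readout via RT-PCR/CE; DMSO-referenced bidirectional analysis.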

Assay [9] concerns the target human Retinoic Acid Receptor beta (RARb), RARB (gene 5915) (UniProt P10826). Kind of assay: ATG_RARb_TRANS: Attagene TRANS-FACTORIAL HepG2 Assay for human Retinoic Acid Receptor beta (AID 2283004; active means hit-call score of the fitted dose curve at least 0.9, where 1 is the maximum). In short, it runs like this:
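HepG2 cells were transiently transfected with GAL4-UAS reporter units that report activity of exogenous chimeric NR-Gal4 proteins, then exposed to compound for 24 h. Reporter mRNA was quantified by RT-PCR with capillary electrophoresis fluorescence, as gain of signal over DMSO.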

Assay [10] concerns the target Retinoic acid receptor alpha (Homo sapiens) (UniProt P10276). Kind of assay: ATG_RARa_TRANS: Attagene TRANS-FACTORIAL HepG2 Assay for human Retinoic Acid Receptor alpha (RARa) (AID 2283005; active means hit-call score of the fitted dose curve at least 0.9, where 1 is the maximum). Put shortly:
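Reporter transcripts, measured by RT-PCR with fluorescent labeling and capillary electrophoresis after 24 h dosing, reflect activity of an exogenous human RARa–GAL4 fusion in transiently transfected HepG2. Fitted for increase relative to DMSO.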

For assay [11], the target named is human Retinoic Acid Receptor gamma (RARg), RARG (gene 5916) (UniProt P13631). Kind of assay: ATG_RARg_TRANS: Attagene TRANS-FACTORIAL HepG2 Assay for human Retinoic Acid Receptor gamma (RARg) (AID 2283009; active means hit-call score of the fitted dose curve at least 0.9, where 1 is the maximum). In short, it runs like this: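 Transient transfection of HepG2 with multi-reporter constructs, then 24 h chemical treatment. Total RNA isolated, reverse-transcribed, PCR-amplified, fluorescently labelled and resolved by capillary electrophoresis; activity scored as mRNA induction versus DMSO.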

The target in assay [12] is human RAR-related Orphan Receptor beta (RORb), RORB (gene 6096) (UniProt Q92753). Nature of the assay: ATG_RORb_TRANS: Attagene TRANS-FACTORIAL HepG2 Assay for human RAR-related Orphan Receptor beta (RORb) (AID 2283010; active means hit-call score of the fitted dose curve at least 0.9, where 1 is the maximum). Put shortly: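 Readout is reporter-gene mRNA induction, detected as fluorescence after RT-PCR and capillary electrophoresis, fitted for gain of signal against DMSO controls. Transiently transfected HepG2 liver cells carrying GAL4-UAS reporter constructs were treated for 24 hours.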

Assay [13] in a line: BSK_3C_TissueFactor: BioMAP Diversity Plus: 3C Assay for Tissue Factor Biomarker Activity (AID 2282997). The conditions noted are these: BioMAP 3C HUVEC, tissue factor biomarker readout; actives raise or lower the signal. Put shortly:
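HUVEC were treated 24 h, then surface tissue factor measured by ELISA and fitted bidirectionally against DMSO. Parallel SRB total-protein staining assessed overt cytotoxicity at the same time point.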

A short description of assay [14]: BSK_3C_uPAR: BioMAP Diversity Plus: 3C Assay for Urokinase-type plasminogen activator receptor (uPAR) Biomarker Activity (AID 2282998). The conditions noted are these: BioMAP 3C HUVEC, uPAR biomarker ELISA; actives raise or lower the signal. In short, it runs like this: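 Endothelial primary cells of human umbilical vein origin received test chemical; 24 h later uPAR was assayed by ELISA. Fitting was bidirectional, DMSO as negative control.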
For orientation: ELISA stands for enzyme-linked immunosorbent assay.

Assay [15] in a line: BSK_3C_VCAM1: BioMAP Diversity Plus: 3C Assay for Vascular cell adhesion molecule 1 (VCAM1) Biomarker Activity (AID 2282999). The conditions noted are these: BioMAP 3C HUVEC, VCAM1 ELISA, cytokine-stimulated; actives raise or lower the signal. In short, it runs like this: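 Endothelial cells from human umbilical vein are treated with test chemical. At 24 h, VCAM-1 is measured by ELISA, and responses in either direction are fitted relative to DMSO.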

Assay [16] is described as follows: BSK_4H_Eotaxin3: BioMAP Diversity Plus: 4H Assay for Eotaxin 3 Biomarker Activity (AID 2283000).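 On outcome: CCL26 protein level quantified by ELISA in parallel with SRB cytotoxicity check.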 The conditions noted are these: primary human endothelial cells (HUVEC); actives raise or lower the signal. In short, it runs like this: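 Eotaxin-3 (CCL26) levels were measured by ELISA in HUVEC primary cultures 24 h post-dosing. Gain or loss of signal was fitted in both directions, with DMSO serving as baseline and negative control.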

In assay [17] the target is Retinoic acid receptor RXR-alpha (Homo sapiens) (UniProt P19793). Kind of assay: ATG_RXRa_TRANS: Attagene TRANS-FACTORIAL HepG2 Assay for human Retinoid X Receptor alpha (RXRa) (AID 2283012; active means hit-call score of the fitted dose curve at least 0.9, where 1 is the maximum). In short, it runs like this: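 Transient transfection of human HepG2 with multiple GAL4-UAS reporter constructs; 24 h compound exposure; total RNA isolated, reverse-transcribed, PCR-amplified, 6-FAM labelled, HpaI-cut, resolved by capillary electrophoresis. Positive-direction fit versus DMSO.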

Read-out in assay [18]: Intercellular Adhesion Molecule 1 (ICAM1), ICAM1 (gene 3383)
Nature of the assay: BSK_3C_ICAM1: BioMAP Diversity Plus: 3C Assay for Intercellular Adhesion Molecule 1 (ICAM1) Biomarker Activity (AID 2283003). The conditions noted are these: primary human endothelial cells (HUVEC); actives raise or lower the signal. In short, it runs like this: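 ICAM-1 levels measured by ELISA after HUVEC cultures in the 3C system had been dosed for 24 h. Gain or loss of signal relative to DMSO was fitted in both directions.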

Assay [19] can be described thus: BSK_3C_Proliferation: Cell Proliferation Assessment in the BioMAP Diversity Plus: 3C Assay (AID 2283006).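 Further: potency may reflect either rise or fall in cell number versus DMSO.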 The conditions noted are these: primary human endothelial cells (HUVEC). Put shortly:
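Read-out is total protein by SRB absorbance at 560 nm, taken as a proxy for relative cell number. Primary human umbilical vein endothelium cultured below confluence was dosed for 48 h, TCA-fixed and SRB-stained; curves were fitted bidirectionally versus DMSO.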

Records with an inconclusive call do not appear. Active and inactive are the calls of the source. How the source made its calls, unless noted: active means hit-call score of the fitted dose curve at least 0.9, where 1 is the maximum; inactive means score below 0.9.

Chain of Retinoic acid receptor alpha (Homo sapiens) (P10276 whole entry, looked up, the tested form may be a part): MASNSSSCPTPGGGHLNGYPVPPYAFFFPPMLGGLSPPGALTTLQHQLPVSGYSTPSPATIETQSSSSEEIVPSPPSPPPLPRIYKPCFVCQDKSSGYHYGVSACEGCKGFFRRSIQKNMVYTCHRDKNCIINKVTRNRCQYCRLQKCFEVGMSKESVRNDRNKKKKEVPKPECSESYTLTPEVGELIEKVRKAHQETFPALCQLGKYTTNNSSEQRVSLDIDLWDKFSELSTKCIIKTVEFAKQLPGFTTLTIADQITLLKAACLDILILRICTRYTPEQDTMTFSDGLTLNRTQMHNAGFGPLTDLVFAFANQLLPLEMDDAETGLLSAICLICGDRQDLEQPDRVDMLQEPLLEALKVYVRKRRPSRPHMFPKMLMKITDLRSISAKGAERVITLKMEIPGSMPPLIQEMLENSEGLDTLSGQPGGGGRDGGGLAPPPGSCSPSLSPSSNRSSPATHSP
Chain of human Retinoic Acid Receptor beta (RARb), RARB (gene 5915) (P10826 whole entry, looked up, the tested form may be a part): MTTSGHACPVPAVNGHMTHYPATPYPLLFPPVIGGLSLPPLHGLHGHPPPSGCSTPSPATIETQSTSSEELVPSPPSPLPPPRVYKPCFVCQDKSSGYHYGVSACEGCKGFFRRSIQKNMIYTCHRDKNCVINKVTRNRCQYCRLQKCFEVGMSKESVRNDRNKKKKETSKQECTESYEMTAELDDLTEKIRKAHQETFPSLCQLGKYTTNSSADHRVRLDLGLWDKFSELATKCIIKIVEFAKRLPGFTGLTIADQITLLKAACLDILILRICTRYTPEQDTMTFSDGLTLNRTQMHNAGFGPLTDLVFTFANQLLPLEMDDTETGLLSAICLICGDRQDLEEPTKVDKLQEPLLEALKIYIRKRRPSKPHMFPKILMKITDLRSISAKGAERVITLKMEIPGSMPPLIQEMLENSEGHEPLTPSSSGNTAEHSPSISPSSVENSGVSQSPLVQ
Chain of human Peroxisome Proliferator-activated Receptor alpha (PPARa), PPARA (gene 5465) (Q07869 whole entry, looked up, the tested form may be a part): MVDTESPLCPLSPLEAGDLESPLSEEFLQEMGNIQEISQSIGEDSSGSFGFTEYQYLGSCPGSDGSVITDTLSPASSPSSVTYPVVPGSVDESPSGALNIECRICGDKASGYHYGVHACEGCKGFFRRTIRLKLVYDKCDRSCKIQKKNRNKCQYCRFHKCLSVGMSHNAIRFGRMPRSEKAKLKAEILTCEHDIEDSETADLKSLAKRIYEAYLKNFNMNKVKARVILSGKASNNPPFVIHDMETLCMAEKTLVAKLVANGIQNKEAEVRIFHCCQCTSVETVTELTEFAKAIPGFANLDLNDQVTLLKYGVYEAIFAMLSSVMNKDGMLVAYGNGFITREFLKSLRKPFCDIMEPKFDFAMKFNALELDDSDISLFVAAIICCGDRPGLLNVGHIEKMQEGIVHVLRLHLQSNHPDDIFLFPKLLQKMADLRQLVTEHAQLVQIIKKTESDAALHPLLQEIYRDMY
Chain of Retinoic acid receptor RXR-alpha (Homo sapiens) (P19793 whole entry, looked up, the tested form may be a part): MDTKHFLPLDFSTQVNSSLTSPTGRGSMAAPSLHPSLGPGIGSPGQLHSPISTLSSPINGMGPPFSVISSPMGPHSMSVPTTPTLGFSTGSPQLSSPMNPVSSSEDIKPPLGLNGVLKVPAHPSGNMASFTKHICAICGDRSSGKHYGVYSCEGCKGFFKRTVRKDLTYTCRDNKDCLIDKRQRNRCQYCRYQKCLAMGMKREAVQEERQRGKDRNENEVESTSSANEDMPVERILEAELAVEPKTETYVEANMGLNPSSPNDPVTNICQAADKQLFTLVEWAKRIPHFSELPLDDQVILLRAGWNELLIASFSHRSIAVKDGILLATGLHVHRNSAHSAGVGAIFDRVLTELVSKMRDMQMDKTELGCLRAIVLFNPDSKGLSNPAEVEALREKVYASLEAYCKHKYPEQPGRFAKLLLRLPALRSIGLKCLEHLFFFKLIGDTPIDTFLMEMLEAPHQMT
Chain of Nuclear receptor subfamily 1 group I member 2 (Homo sapiens) (O75469 whole entry, looked up, the tested form may be a part): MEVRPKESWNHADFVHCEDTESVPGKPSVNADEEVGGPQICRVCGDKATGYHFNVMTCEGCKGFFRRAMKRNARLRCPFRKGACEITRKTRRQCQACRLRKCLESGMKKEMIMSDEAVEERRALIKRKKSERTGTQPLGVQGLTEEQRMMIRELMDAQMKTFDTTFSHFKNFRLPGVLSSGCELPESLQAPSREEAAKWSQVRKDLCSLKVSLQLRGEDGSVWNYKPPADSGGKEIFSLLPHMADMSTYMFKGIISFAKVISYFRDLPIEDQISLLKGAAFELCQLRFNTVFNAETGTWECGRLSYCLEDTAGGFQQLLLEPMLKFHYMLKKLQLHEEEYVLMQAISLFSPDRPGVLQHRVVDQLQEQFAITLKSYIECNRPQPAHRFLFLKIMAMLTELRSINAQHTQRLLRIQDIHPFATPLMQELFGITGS
Chain of human Retinoic Acid Receptor gamma (RARg), RARG (gene 5916) (P13631 whole entry, looked up): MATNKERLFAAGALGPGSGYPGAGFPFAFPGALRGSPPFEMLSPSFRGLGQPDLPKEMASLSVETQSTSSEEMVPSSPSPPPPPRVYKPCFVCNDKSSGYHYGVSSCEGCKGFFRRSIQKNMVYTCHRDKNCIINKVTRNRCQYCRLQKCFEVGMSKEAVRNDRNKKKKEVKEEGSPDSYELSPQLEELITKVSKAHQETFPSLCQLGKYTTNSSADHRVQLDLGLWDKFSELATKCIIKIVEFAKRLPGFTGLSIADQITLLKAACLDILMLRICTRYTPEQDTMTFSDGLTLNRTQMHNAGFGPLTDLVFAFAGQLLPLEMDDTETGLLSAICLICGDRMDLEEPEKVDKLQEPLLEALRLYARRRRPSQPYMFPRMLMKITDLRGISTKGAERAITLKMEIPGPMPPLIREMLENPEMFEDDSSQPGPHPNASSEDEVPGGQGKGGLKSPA
Chain of Peroxisome proliferator-activated receptor gamma (Homo sapiens) (P37231 whole entry, looked up, the tested form may be a part): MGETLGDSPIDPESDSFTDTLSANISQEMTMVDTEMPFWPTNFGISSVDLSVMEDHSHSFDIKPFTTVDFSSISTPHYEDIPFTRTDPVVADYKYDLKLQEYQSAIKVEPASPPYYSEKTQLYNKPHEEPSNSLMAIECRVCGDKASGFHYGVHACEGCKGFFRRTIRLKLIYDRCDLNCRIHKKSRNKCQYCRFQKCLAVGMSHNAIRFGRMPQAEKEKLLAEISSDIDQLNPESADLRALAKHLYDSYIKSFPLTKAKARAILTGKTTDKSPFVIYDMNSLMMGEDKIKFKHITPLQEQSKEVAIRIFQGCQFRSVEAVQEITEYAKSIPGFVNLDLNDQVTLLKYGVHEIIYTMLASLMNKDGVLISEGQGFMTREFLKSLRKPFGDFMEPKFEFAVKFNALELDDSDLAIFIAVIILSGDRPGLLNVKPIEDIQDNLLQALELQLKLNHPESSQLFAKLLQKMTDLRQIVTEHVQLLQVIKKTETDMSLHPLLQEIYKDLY
Chain of human Peroxisome Proliferator-activated Receptor delta (PPARd), PPARD (gene 5467) (Q03181 whole entry, looked up, the tested form may be a part): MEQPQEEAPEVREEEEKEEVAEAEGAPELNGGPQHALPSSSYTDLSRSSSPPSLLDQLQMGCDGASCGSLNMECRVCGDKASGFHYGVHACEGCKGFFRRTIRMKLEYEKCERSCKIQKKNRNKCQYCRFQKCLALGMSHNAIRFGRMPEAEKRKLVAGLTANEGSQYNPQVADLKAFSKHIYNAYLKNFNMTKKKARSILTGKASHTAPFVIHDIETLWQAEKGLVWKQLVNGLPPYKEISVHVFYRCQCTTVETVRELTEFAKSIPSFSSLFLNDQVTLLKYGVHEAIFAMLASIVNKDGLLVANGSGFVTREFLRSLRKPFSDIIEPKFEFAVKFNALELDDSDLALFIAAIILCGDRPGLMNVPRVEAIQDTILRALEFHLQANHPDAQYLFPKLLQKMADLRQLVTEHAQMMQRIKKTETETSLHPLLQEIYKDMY
Chain of Cellular tumor antigen p53 (Homo sapiens) (P04637 whole entry, looked up): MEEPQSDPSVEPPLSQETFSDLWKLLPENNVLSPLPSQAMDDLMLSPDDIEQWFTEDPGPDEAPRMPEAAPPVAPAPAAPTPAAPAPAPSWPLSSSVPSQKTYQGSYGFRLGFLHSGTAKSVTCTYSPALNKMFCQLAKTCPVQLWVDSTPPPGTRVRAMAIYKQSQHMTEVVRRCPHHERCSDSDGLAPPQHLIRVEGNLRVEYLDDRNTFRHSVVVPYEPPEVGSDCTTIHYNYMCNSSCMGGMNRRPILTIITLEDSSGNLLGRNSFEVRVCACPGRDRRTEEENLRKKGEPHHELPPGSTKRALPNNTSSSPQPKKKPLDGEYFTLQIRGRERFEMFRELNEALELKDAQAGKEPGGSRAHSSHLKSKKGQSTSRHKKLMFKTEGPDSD
Chain of human RAR-related Orphan Receptor beta (RORb), RORB (gene 6096) (Q92753 whole entry, looked up, the tested form may be a part): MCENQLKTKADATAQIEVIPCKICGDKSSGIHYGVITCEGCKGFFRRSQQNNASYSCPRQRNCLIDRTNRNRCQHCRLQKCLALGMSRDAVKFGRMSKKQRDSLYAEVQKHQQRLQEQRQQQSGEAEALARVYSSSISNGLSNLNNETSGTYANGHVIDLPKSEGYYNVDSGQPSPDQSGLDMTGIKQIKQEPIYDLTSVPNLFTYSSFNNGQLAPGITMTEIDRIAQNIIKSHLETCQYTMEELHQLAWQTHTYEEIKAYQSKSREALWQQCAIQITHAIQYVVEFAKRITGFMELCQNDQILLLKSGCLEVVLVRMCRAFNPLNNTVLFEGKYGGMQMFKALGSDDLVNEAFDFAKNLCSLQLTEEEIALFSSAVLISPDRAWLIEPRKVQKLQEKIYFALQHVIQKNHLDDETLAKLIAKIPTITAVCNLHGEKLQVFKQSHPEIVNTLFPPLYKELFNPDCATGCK

Take `C=CCN=C=S`: the result in assay [1], in [2], in [3], in [4], in [5] and in assay [6] was inactive. For the same compound, in assay [7], the result was inactive.

In the case of `OC[C@@H](O)[C@H]1O[C@@H]2O[C@H](C(Cl)(Cl)Cl)O[C@@H]2[C@H]1O`, the outcome in [1], in [8], in [2], in assay [4], in assay [9] and in [10] was inactive. For the same compound, the result in assay [6], in assay [7], in assay [11] and in [12] was inactive.

For the compound `CCCCC(CC)COC(=O)Cl` (stereo unspecified), the result in assay [1], in [8], in assay [2], in assay [9], in [10] and in assay [6] was inactive. The outcome in [11] was inactive.

Regarding `Oc1cc(Cl)c(Cl)cc1Cl`, the compound was called inactive in assay [1], in assay [8], in assay [15], in [7] and in [17]. For the same compound, the AC50 (in general, the midpoint of the concentration-response curve, whichever way the signal moves) in assay [2] is 66.2 µM (active); in [13] it was 20 µM (active); in assay [14], 14.7 µM (active); in assay [16], 27.6 µM (active); in assay [6] it was 55.9 µM (active).

In the case of `CC[N+](CC)(CC)CC`, the compound was called inactive in assay [1], in [8], in assay [2], in assay [4], in assay [6] and in assay [7]. Further, the compound was classed as inactive in assay [17].

For the compound `O=C(O)C1(c2ccc3c(c2)OC[C@H](Cc2ccc(-c4ccccc4)cc2)[C@H]3O)CCCC1`, the compound was called inactive in [1], in [2], in assay [13], in assay [16], in [18] and in assay [9]. The call in assay [10], in assay [7], in assay [11] and in assay [17] was inactive. The concentration at half-maximal activity (AC50) is 8.26 µM (active) in [8]; 29.9 µM (active) in assay [14]; 20 µM (active) in assay [15]; 11 µM (active) in assay [4]; 13.2 µM (active) in assay [19].

(Values after PubChem BioAssay (EPA / NIEHS).)
